Laboratory results taken from the OligoGym collection.

biological target: ABCB11; experiment: pooled miR-30 sensor sort-seq; sequence = guide strand; settings: shRNA
Note: reference of the scale not given here.

Sequence	sensor-assay potency score (higher = more potent)
TACAACTGCAGAGATCACCCTG	0.317
TTAGCTTTTGCATAACTTGGGG	-0.00733
TAACCATCTTCTGACATGCAGT	-1.16
TTCTTGTAACTCAACGTCGTAG	-0.168
TTCTTCTCATCTTGTAACCTTG	-0.836
TTGCACTCAGTACAACTGCAGA	-1.15
TAGACTTATGATCTACAACAGC	-1.33
TAGCTTTTGCATAACTTGGGGT	0.0681
TTTGCTGTCATGACCATCTATC	-0.277
TAGAGTGAAGTAAACACCTTTC	-0.144
TTGACTATCATCCCGATCTGAG	-0.211

biological target: ABCD4; experiment: as above; settings: shRNA

Sequence	sensor-assay potency score (higher = more potent)
ATCTGCATGTGCTTGAACCTAA	-0.448
ATGAGCTGGGTGAAGCAGCTGA	-0.109
TCGATCTTCGCTGTCAGTCCTC	-0.221
TAGTCAAAGGTGTTGATGCCGA	-0.776
TGCGATGACAACGTAACTCAGG	-0.631
TAGTAGACGAGGGTGAACGGGG	-0.612
TTACAGATCTCACACTTCCAGA	-0.864
ATCGGCAGAACCTGAGTCGGGG	-0.759
TCTCATCATCGGCAGAACCTGA	-0.963
